In PubChem BioAssay:

Assay: binders of probe aFST on microarray, primary screen, stem cell growth factor project, biochemical, small-molecule microarray, fluorescence 635/667 (AID 1086);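 also: score merges 667 nm fluorescence with signal-to-noise of each printed compound spot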
Settings: higher = more signal
`COc1ccc(NC(=O)O[C@H]2[C@H](OC(=O)c3cc4ccccc4[nH]3)[C@@H](OC(=O)c3cc4ccccc4[nH]3)[C@@H](OC)O[C@@H]2CO)cc1` gave a composite z-score of 0.0417. In the case of `C=C(CCCC)C(=O)CC[C@H](OC(=O)c1cccnc1)c1ccc(OCCO)cc1`, the composite z-score is reported as -0.0065. For `C=CCN1C(=O)[C@]2(Cc3ccccc3)N=C(c3ccc(OCCCO)cc3)O[C@@H]2c2ccccc21`, the composite z-score was 0.395. With `CC(=O)NCCCC[C@@H]1NC(=O)[C@H]2C[C@@H](C(=O)NCCCCCNC(=O)CS)[C@@H](c3ccc(O)cc3)N2C1=O` the composite z-score was -0.226. In the case of `C=CCC(OC(C)=O)[C@@H]1[C@@H](N(Cc2cc3ccccc3o2)C(=O)Cc2ccc(OC)cc2)c2cc(OCCCO)ccc2N1C(=O)c1ccc2ccccc2c1` (stereo not given in full), the composite z-score is reported as -0.005. Work on `CC(c1ccccc1)C(O)C1C=CC2C(=O)N(c3ccccc3)C(=O)C2N1Nc1ccccc1` (stereo not given) yielded a composite z-score of 1.38. For `COc1ccc([C@H]2C[C@H]3C(Br)=C[C@@]2(CO)C(=O)[C@]32CO2)cc1`, the composite z-score was 0.0716. For `COCCOC(=O)N1C(=O)[C@@]2(c3cc(C#CCCO)ccc31)[C@H](c1ccc(OCCO)cc1)N1[C@H](c3ccccc3)[C@H](c3ccccc3)OC(=O)[C@H]1[C@@H]2C(N)=O`, the composite z-score was 0.177. `CCCCN1CC=CC23O[C@@H]4/C=C\CCCOC(=O)C4[C@H]2C(=O)N(CCCCCO)[C@@H]3C1=O` (stereo not given in full) showed a composite z-score of -0.804. With `NCCCCCCNC(=O)[C@H]1C[C@H]2C(=O)N[C@@H](Cc3ccccc3)C(=O)N2[C@H]1c1cccc(OCCO)c1` the composite z-score was 0.482. With `COc1ccc([Si](C)(C)[C@@H]2[C@@H](CCn3cc(CCO)nn3)O[C@]3(C(=O)N(Cc4cccc(N5C(=O)c6cccc7cccc5c67)c4)c4ccccc43)[C@H]2C)cc1` the composite z-score was 0.525. With `CC(=O)Nc1cc(Br)ccc1C(=O)NCc1ccccc1` the composite z-score was -0.0314. `CCCCCN1CC=CC23O[C@@H]4C=CCOC(=O)[C@@H]4[C@H]2C(=O)N(C(C)CO)[C@@H]3C1=O` (stereo not given in full) gave a composite z-score of -0.637. With `CCOC(=O)C1=C[C@@H](C(C)C)N(S(=O)(=O)c2ccc(C)cc2)[C@H]1c1ccccc1F` the composite z-score was 0.904. For `CS(=O)(=O)CCOC(=O)C1=CC(CCCO)=CC(C2CC2)N(Cc2cc3c(cc2Br)OCO3)C=C1C(=O)OCCS(C)(=O)=O` (stereo not given), the composite z-score was 0.114. Work on `Cc1c(NC(=O)/C(C#N)=C/c2cccc([N+](=O)[O-])c2)c(=O)n(-c2ccccc2)n1C` yielded a composite z-score of -0.0089. Compound `C=CCN1Cc2ccccc2[C@@H]2OC(c3ccc(OCCCO)cc3)=N[C@]2(CCS(=O)(=O)c2ccccc2)C1=O` has a composite z-score of 0.804. For `C=CCNC(=O)[C@@H]1[C@H]2C(=O)O[C@H](c3ccccc3)[C@H](c3ccccc3)N2[C@H](c2ccc(OCCO)cc2)[C@@]12C(=O)N(C(=O)OCCOC)c1ccc(C#CCC(C(=O)OC)C(=O)OC)cc12`, the composite z-score was 0.88. Compound `CN1C(=O)C2C=CC(C(O)C=Cc3ccc([N+](=O)[O-])cc3)N(Nc3ccccc3)C2C1=O` (stereo not given) has a composite z-score of 0.998. For `COCCOC(=O)N1C(=O)[C@@]2(c3cc(C#CC4=CCCCC4)ccc31)[C@H](c1ccc(OCCO)cc1)N1[C@H](c3ccccc3)[C@H](c3ccccc3)OC(=O)[C@H]1[C@@H]2C(=O)N1CCc2cc(OC)c(OC)cc2C1`, the composite z-score was 0.596. Work on `CC(C)CN1C(=O)[C@@]2(c3ccc([N+](=O)[O-])cc3)CC(=O)N(C3CCCCC3)[C@@H]2c2ccc(CO)cc21` yielded a composite z-score of -1.09. `C#CCN1[C@H](/C=C/C2CC2)[C@H](Cc2ccccc2)OC(=O)[C@@H]1Cc1ccccc1` gave a composite z-score of -0.0168. Work on `COc1ccccc1CN1C(=O)c2ccccc2[C@@]2(Cc3ccccc3N(CCCN(C)C)C2=O)[C@@H]1c1ccc(CO)cc1` yielded a composite z-score of -0.201. Compound `COC(=O)[C@@]1(CCC(=O)OC(C)(C)C)N=C(c2ccc(OCCCO)cc2)O[C@H]1c1ccccc1` has a composite z-score of -0.164. `O=C(O)[C@@]1(CCS(=O)(=O)c2ccccc2)N=C(c2ccc(OCCCO)cc2)O[C@H]1c1ccccc1` gave a composite z-score of 0.38. For `C=CCN(Cc1ccccc1)C(=O)C(c1cccs1)N(C(=O)/C=C\C(=O)O)c1ccc(CCOCCO)cc1` (stereo not given), the composite z-score was -1.35. `CC(C)NC(=O)[C@@H]1c2ccccc2C(=O)N(C(C)C)[C@H]1c1ccc(CO)cc1` showed a composite z-score of -0.868. In the case of `C=CCC(OC(C)=O)[C@@H]1[C@@H](N(Cc2ccc(-c3cccc(C(F)(F)F)c3)o2)C(=O)c2cccc3ccccc23)c2cc(OCCCO)ccc2N1C(=O)Cc1ccc2ccccc2c1` (stereo not given in full), the composite z-score is reported as 0.214. `COc1ccc([Si](C)(C)[C@@H]2[C@@H](CCn3cc([C@H](O)c4ccccc4)nn3)O[C@]3(C(=O)N(Cc4cccc(N5CCC5=O)c4)c4ccccc43)[C@H]2C)cc1` showed a composite z-score of -0.162. In the case of `O=C(NCCN1CCOCC1)[C@@H]1c2ccccc2C(=O)N(Cc2cc(C(F)(F)F)cc(C(F)(F)F)c2)[C@H]1c1ccc(CO)cc1`, the composite z-score is reported as 0.0794. Compound `C=C(CCCC)/C(=C/C[C@H](OC(C)=O)c1ccccc1OCCO)c1cnc2ccccc2c1` has a composite z-score of 0.162. For `COC(=O)[C@@]1(Cc2ccc(OC)cc2)[C@H]2c3cc(C(=O)N4CCCC4)n(CCc4ccc(O)c(O)c4)c3C[C@H]2CN1C(=O)c1ccccc1`, the composite z-score was 0.939. With `Cc1ccc(S[C@]2(C(=O)NCC(C)C)CC(=O)N(Cc3cc(C(F)(F)F)cc(C(F)(F)F)c3)[C@@H]2c2ccc(CO)cc2)cc1` the composite z-score was 0.0031. Work on `O=C(NC1CC1)[C@@H]1c2ccccc2C(=O)N(C2Cc3ccccc3C2)[C@H]1c1ccc(CO)cc1` yielded a composite z-score of 0.325. Work on `O=C1OCCC=C[C@H]2OC34C=CCN(CCN5CCOCC5)C(=O)[C@H]3N(CCCCCO)C(=O)[C@@H]4C12` (stereo not given in full) yielded a composite z-score of -0.324.
